This is a sample that favours compounds with a hit; in the whole collection about 4.1% have one here.
hgDAF12 agonist: activates the H. glycines DAF-12 receptor ligand-binding domain | 1.8% of 370,000 active | HEK293 GAL4-hgDAF12 UAS-luciferase reporter, agonist luminescence; normalized to butyrate control | activation, % at 6.8 µM;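 active = activation above a cutoff set at the mean of all screened compounds plus 3 SD, cut at about 10% in these data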
hcDAF12 agonist: activates DAF-12 receptor from parasite H. contortus | HEK293 hcDAF-12 lit1-tk-luc reporter, luminescence; 0% DMSO, 100% Δ7-dafachronic acid | 1.4% of 370,000 active | activation, % at 6.8 µM;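 active = activation above the mean of all tested compounds plus 3 SD, cut at about 5.5% in these data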
DAX1 inh-1: inhibitors of DAX1 repression of SF-1 activated StAR promoter. HEK293T StAR-luciferase reporter, SF-1/DAX-1 repression relief. inhibition, % at 6.8 µM. 1.1% of 370,000 active;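 active = inhibition above the mean over all tested compounds plus 3 SD, cut at about 3.6% in these data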;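 also: higher inhibition means more luminescence from relief of DAX-1 repression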
DAX1 inh-2: NR0B1 (DAX1) inhibition; P51843; HEK293 Gal4-DAX1 luciferase reporter, luminescence; inhibition, % at 6.75 µM; 0.99% of 340,000 active; AID 504766;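 active = inhibition above the mean over all tested compounds plus 3 SD, cut at about 4.2% in these data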;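 also: inhibition shows as a rise in luminescence from relieved DAX1 repression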
Target sequence (P51843 207-470 limits assumed): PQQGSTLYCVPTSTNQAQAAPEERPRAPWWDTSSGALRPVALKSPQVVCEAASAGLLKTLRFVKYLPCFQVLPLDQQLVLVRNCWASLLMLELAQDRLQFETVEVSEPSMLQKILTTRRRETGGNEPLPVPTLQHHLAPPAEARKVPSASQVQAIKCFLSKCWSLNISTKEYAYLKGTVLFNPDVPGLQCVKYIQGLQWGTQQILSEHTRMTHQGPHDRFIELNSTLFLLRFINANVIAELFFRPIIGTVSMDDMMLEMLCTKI
ssDAF12 agonist: S. stercoralis DAF-12 activation, primary screen | activation, % at 6.8 µM | 1% of 370,000 active | HEK293 ssDAF-12/GRIP1 lit1-tk-luc reporter, luminescence; % of 3 µM dafachronic acid response | AID 652126;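 active = activation above the mean over all tested compounds plus 3 SD, cut at about 0.9% in these data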
A number is an active result; 0 = inactive; - = no result given.

SMILES	hgDAF12 agonist	hcDAF12 agonist	DAX1 inh-1	DAX1 inh-2	ssDAF12 agonist
O=c1n(Cc2ccccc2Cl)nc2n1-c1ccccc1SC2	0	0	0	4.9	0
CC(=O)c1ccc(-c2nc3ccccc3n2C)o1	11.4	0	0	0	0
COC(=O)c1c(NC(=O)c2ccccc2)sc(C(N)=O)c1C	0	0	0	0	1.0
CC(=O)Nc1ccc(NC(=O)c2ccccc2F)cc1	0	0	0	0	0
O=C(NCCCN1CCOCC1)c1ccccc1N1C(=O)[C@@H]2Cc3c([nH]c4ccccc34)C(c3ccc(F)cc3)N2C1=O (stereo partly specified)	0	0	0	0	0
Cc1ccc(OCC(=O)c2cc(C)n(C3CC3)c2C)c([N+](=O)[O-])n1	0	0	0	0	0
O=C(NCc1ccccc1)C1(C(=O)C2CC2)CC(c2ccccn2)=NO1 (stereo unspecified)	0	0	0	-	0
COC(=O)[C@]12C[C@H](CC(=O)NCc3cccs3)C(=O)N(Cc3ccc4c(c3)OCO4)C1=C[C@H](C(C)(C)C)O[C@@H]2C	0	0	0	-	0
COc1ccc(Nc2oc(-c3ccc(OC)cc3)nc2C#N)cc1	0	0	0	0	0
C[C@]12CCC[C@H](O1)c1c(cc3c(c1O)C(=O)c1c(O)cc(O)cc1C3=O)O2	0	0	0	5.1	0
CCn1c(/C=C/c2cc[n+](C)cc2)nc2ccccc21	0	0	0	4.2	0
Cc1nnc(SCC(=O)NNC(=O)c2ccc(F)cc2)n1Cc1ccccc1	0	0	0	4.5	1.4
COC[C@@H](O)[C@H]1OCc2cccc(OC)c2[C@@H]1/C=C/c1ccccc1	0	0	0	-	0
COc1ccc(Cl)cc1NC(=O)/C=C\C(=O)O	0	0	0	0	0.9
COc1cc(C(=O)Nc2ccc(C)cc2)c2ccccc2n1	0	5.7	0	0	0
CC(=O)Nc1cc2c(cc1Cl)-c1ccccc1C2O (stereo unspecified)	0	5.9	0	0	0
Cc1ccc(-c2cc(C(=O)NN=Cc3ccc(-c4ccccc4)cc3)[nH]n2)cc1	0	0	0	-	0
O=[N+]([O-])c1cccnc1Nc1ccc(Cl)cc1	0	0	0	0	0
O=C(N/N=C\c1cn[nH]c1-c1ccccc1)c1cccs1	13	0	0	0	0
Cc1ccc(CNC(=O)CSCc2ccccc2F)cc1	13	0	0	0	0
COc1ccc(NC(=O)c2ccccc2NC(=O)CSc2ccc(C)cc2)cc1	0	5.9	0	0	0
COc1ccc(NC(=O)/C=C/C(=O)O)cc1Cl	0	0	0	0	0
CC(C)(C)c1cc(C(F)(F)F)n2ncc(-c3ccccc3)c2n1	0	0	0	0	0
CC(OC(=O)CNC(=O)c1ccco1)C(=O)N(C)c1ccccc1 (stereo unspecified)	0	0	0	0	0
Cc1occc1C(=O)Nc1ccc(S(N)(=O)=O)cc1	0	0	0	5.6	0
SMILES	hgDAF12 agonist	hcDAF12 agonist	DAX1 inh-1	DAX1 inh-2	ssDAF12 agonist
NS(=O)(=O)c1ccc(NC(=O)c2cccc3ccccc23)cc1	0	0	0	0	0
CC(C)Cc1nnc(NC(=O)c2cc3c(s2)CCC3)s1	0	0	0	0	0
O=C(Nc1nc(-c2ccc(F)c(F)c2)cs1)c1ccc(OCC2CCCO2)cc1 (stereo unspecified)	0	0	0	0	0
O=C(N/N=C/c1cc2c(cc1Cl)OCO2)c1ccccn1	0	0	0	0	0
O=C(CNC(=O)c1ccc2c(c1)OCO2)NCCOc1ccc(Cl)cc1	0	0	0	0	0
C=CCn1c(SCC(C)=O)nc2scc(-c3ccc(C)o3)c2c1=O	0	0	0	4.7	0
CSc1nc(Cl)c(Cc2ccc(OCC(C)C)cc2)c(N2CCOCC2)n1	0	5.9	0	0	0
O=C(Nc1ccccc1)Nc1scc2c1c(=O)oc1ccccc12	0	0	0	-	0
COc1ccc2c(c1)nc(-c1cccc(Br)c1)c(=O)n2C(c1ccccn1)c1nc2ccccc2[nH]1 (stereo unspecified)	0	0	0	-	0.9
Cc1[nH]c2ccccc2c1/C=N/NC(=O)CCC(=O)NCc1ccccc1	0	0	0	0	0
COC(=O)c1c(NC(=O)CCS(=O)(=O)c2ccccc2)sc2c1CCN(C)C2	0	0	0	0	0
COc1ccc(-n2c(COc3ccc(Cl)cc3)nnc2SCC(=O)c2ccc(-c3ccccc3)cc2)cc1	0	0	0	-	0
C=CCOC(=O)c1sc(NC(=O)c2ccco2)nc1C	11	0	0	0	0
NS(=O)(=O)c1ccc(NC(=O)Nc2ccc(Cl)cc2)cc1	12.5	0	0	0	0
O=S1(=O)c2ccccc2-c2c(nnn2CC2CCCCC2)CN1C1CC1	0	0	0	-	0
CC(C)[C@@H]1CC[C@@H](C)C[C@H]1OC[B-](F)(F)F	0	0	0	-	0
CCCCCCCCN1C(=O)[C@@H](CC(=O)N2CCCC2)C[C@@]2(C(=O)OC)C1=C[C@H](COCc1ccccc1)O[C@@H]2C	0	0	0	-	0
COc1ccc(-c2nc(=S)c3ccc4ccccc4c3[nH]2)cc1	0	6.4	0	0	1.0
O=C(NCCc1ccc(F)cc1)c1cc2ccccn2n1	0	0	0	-	0
Nc1cc2ccccc2cc1NS(=O)(=O)N1CCCCC1	0	0	0	-	0
N#Cc1cccc(Cn2ccc3ccc(-c4ccc5ccn(Cc6cccc(C#N)c6)c5c4)cc32)c1	0	0	0	-	0
Nc1[nH]n(-c2ccccc2)c(=O)c1N=Nc1ccccc1	0	0	0	0	1.3
COC(=O)c1cccc(C(=O)N2CCCC(C(=O)c3cccc(OC(C)C)c3)C2)c1 (stereo unspecified)	0	5.8	0	0	0
COc1ccccc1-c1cc(C(=O)Nc2cccnc2Cl)no1	0	0	0	0	0
CC1(C)c2ccccc2-c2nc3ccccc3cc2C1O (stereo unspecified)	0	0	0	0	0
SMILES	hgDAF12 agonist	hcDAF12 agonist	DAX1 inh-1	DAX1 inh-2	ssDAF12 agonist
Cc1ccccc1C(=O)N/N=C1/SCC(=O)N1Cc1ccccc1	0	0	0	0	16
COC(=O)[C@H]1C[C@@]2(C)c3ccccc3N(C(=O)OC(C)(C)C)[C@H]2N1C(=O)OC(C)(C)C	0	0	0	-	0
CCn1c(SCC(=O)Nc2ccc(C(C)C)cc2)nnc1-c1ccc(C(C)(C)C)cc1	0	0	0	-	0
C/C(=N\O)C(C)(C)Nc1cccc(Br)c1	0	0	0	0	0
Cc1cc(C)nc(NS(=O)(=O)c2ccc(NC(=O)c3ccccc3C)cc2)n1	0	0	0	0	0
O=c1c(-c2cccs2)nc2ccccc2n1C(c1ccccn1)c1nc2ccccc2[nH]1 (stereo unspecified)	11.6	0	0	-	0
CCCOc1ccc(C(=O)Nc2ccc3c(c2)OCCO3)cc1	13	5.7	0	0	0
Cn1nnc2cc(C(=O)Nc3ccccc3)ccc21	11	0	0	0	0.9
Cc1cc(N2CCN(C(=O)OC(C)(C)C)C[C@@H]2C)ccc1Br	0	0	0	-	0
